From the OligoGym collection

What follows are sequences tested against SLC25A3 (assay: pooled miR-30 sensor sort-seq; sequence = guide strand). Settings: shRNA.
Note: reference of the scale not given here.

| Sequence | sensor-assay potency score (higher = more potent) |
| --- | --- |
| TAAGTGTAACTGAGAATCCGTT | -0.605 |
| TTCACAACTGTACTCTTCCACG | -0.783 |
| TTTAAATCCAAGTCTCTTGAGG | -0.533 |
| TTGTACAGTGCTTCAACAGTAC | 0.043 |

What follows are sequences tested against SLC25A41 in the same assay as above. Settings: shRNA.

| Sequence | sensor-assay potency score (higher = more potent) |
| --- | --- |
| TGCATGTACACCTTGGCTCTGT | -0.291 |
| TTCAAGGTTGTTGTCATGCATG | -1.11 |
| TATTCCACAGAAGTAATTCTTG | -0.218 |
| TCTCGCTGCAAGATCTGCCTGG | -0.421 |
| TTGCACTGCTCGAATACGGAGA | -0.376 |
| TTGGTGAAGTTCGTCTTGGAGG | -1.22 |
| TACACCACATAGCTGATGCCAC | -0.548 |
| TAGACAGCCAGGTCGGTGCAGG | -0.911 |
| TAGACCTGCATGTACACCTTGG | -0.353 |
| ATACTCAGGAGCAATCTTGAGC | -0.858 |
| TAGAGCAAGTGTTCTGAGGTTC | 0.286 |
| TCCTGTGTCCAGTACCTGCTGT | -0.625 |
